Tau FP inhib – qHTS for Inhibitors of Tau Fibril Formation, Fluorescence Polarization. Potency, µM (titrated, usually from 57.7 µM), without a hit: top-dose activity, negative = inhibition, actives largely listed as inhibitors. K18 P301L tau heparin fibrillization, Alexa594 FP, 6 h. 280,000 compounds, 0.39% hits. Microtubule-associated protein tau (Homo sapiens), P10636. AID 1468, 2008; further: potency means the concentration at half of the fitted maximal effect; nearly all actives have a fitted effect of over 55% in size
Target sequence (P10636 561-689 P618L limits assumed): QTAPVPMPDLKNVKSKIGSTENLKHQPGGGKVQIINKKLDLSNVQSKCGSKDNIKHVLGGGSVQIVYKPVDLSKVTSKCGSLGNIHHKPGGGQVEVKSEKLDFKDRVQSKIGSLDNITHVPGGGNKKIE
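Read-out: fluorescence polarization of Alexa 594-labeled tau (0.24 uM), 555 nm excitation, 632 nm emission. Mixtures held 15 uM unlabeled K18 P301L, compound and 20 uM heparin, pH 7 acetate buffer, incubated 6 hr at 37 C.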
Tau fluor cs – Counterscreen qHTS for Inhibitors of Tau Fibril Formation, Fluorescence Polarization; tau K18 P301L Alexa594 fluorescence, heparin fibrillization; Potency, µM (highest dose often 57.7 µM), for inactives: at the highest dose activity change, negative = decrease; 280,000 compounds, 0.93% hits; further: potency means the concentration at half of the fitted maximal effect; nearly all actives have a fitted effect of over 55% in size
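Human tau K18 P301L (15 uM unlabeled, 0.24 uM Alexa 594-labeled) in 100 mM sodium acetate pH 7 with 20 uM heparin, 6 hr at 37 C. ThT 30 uM added, 1 hr ambient; Alexa 594 FP and total fluorescence read at 555/632 nm.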
Tau ThT inhib – qHTS for Inhibitors of Tau Fibril Formation, Thioflavin T Binding; recombinant tau K18 P301L (four-repeat tau fragment), heparin-induced fibrillization, ThT fluorescence; AID 1460, 2008; 270,000 compounds, 2.1% hits; Potency, µM (top dose mostly 57.4 µM), for inactives: at the highest dose activity, negative = inhibition, usual class: inhibitors; Microtubule-associated protein tau (Homo sapiens), P10636; further: potency means the concentration at half of the fitted maximal effect; nearly all actives have a fitted effect of over 55% in size
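Heparin-induced fibrillization of the P301L-mutant K18 repeat-domain fragment of human tau was followed by ThT binding in quantitative high-throughput format.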
Coupling enz – qHTS Assay for Inhibitors of Fructose-1,6-bisphosphate Aldolase from Giardia Lamblia: Coupling assay counterscreen; activity change, negative = inhibition, % at 58.2 µM, hits read low; coupling enzyme system counterscreen, AmpLite Red fluorescence; 290,000 compounds, 0.67% hits; in the data active means activity change below about -30%
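Fluorescence at 525 nm excitation and 598 nm emission measured inhibition of the coupled detection system without aldolase. Compounds (at 57.5 uM final) were preincubated 10 min at room temperature with coupling enzyme reagent before a 20 min substrate/AmpLite Red step.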
Sfp inh – qHTS Assay for Inhibitors of Bacillus subtilis Sfp phosphopantetheinyl transferase (PPTase) | 4'-phosphopantetheinyl transferase ffp (Bacillus subtilis), Q9F4F7 | Biochemical Sfp PPTase activity, qHTS | Potency, µM, inactives show largest response in the series, negative = inhibition, most hits filed as inhibitors | 310,000 compounds, 3.5% hits | AID 1490, 2009;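 further: the enzyme is Sfp with the accession as filed and its product quenches rhodamine fluorescence; potency means the concentration at half of the fitted maximal effect; 0% = enzyme reaction without inhibitor and -100% = no enzyme wells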
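Fluorescence-quenching assay with 15 nM Sfp, 5 uM rhodamine-CoA and 12.5 uM BHQ-2-labelled ybbR peptide in pH 7.6 Hepes/MgCl2 buffer. Enzyme was pre-incubated with compound for 15 min at room temperature. Rate was taken from the 30-min fluorescence change (525/598 nm).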
* marks the source's active call; other numbers are inactive results; ? = inconclusive; . = not tested or not shown; ! = not active in a repeat; [ ] = another dose, or the depositor's remark. A selection: hits, their analogues and other compounds. The true share with any hit is near 5.2%. Unless noted, the call rests on the fitted dose curve; in most records, active means well fitted curve in the direction sought with a large enough effect; inconclusive means small, poorly fitted or top-dose-only effect, or another doubt; inactive means no such curve, though single readings can be large; an effect the other way counts as inactive or inconclusive. Unless noted, on the % scale 0 is the no-effect control and ±100 the full control effect.

SMILES	Tau FP inhib	Tau fluor cs	Tau ThT inhib	Coupling enz	Sfp inh
CC(C(=O)Nc1cc([N+](=O)[O-])ccc1Cl)N1CCN(c2ccc(O)cc2)CC1 (stereo not drawn)	1%	-25%	?	-5	56µM*
COc1cccc(C(=O)NC(=S)Nc2ccc(Cl)cc2C(=O)O)c1	-4%	-5%	-4%	-1	50µM*
COc1cccc(-c2ccc3c(N)c(C(=O)NC4CC4)sc3n2)c1	13%	16µM*[quencher]	?	-2	6%
Cc1nn2c3c(cnc2c1-c1ccccc1)C(=O)CC(c1ccco1)C3 (stereo not drawn)	-11%	-14%	-10%	-1	89µM*
N#C/C(=C\c1ccccc1[N+](=O)[O-])C(=O)NC1CCCCC1	5%	-19%	?	-4	89µM*
COCCCNc1ncnc2c1sc1nc(-c3ccco3)c3c(c12)CC(C)(C)OC3	1%	?	.	0	?
Cc1ccc(CSC2=Nc3ccccc3C3=NC(CCC(=O)NCCc4ccccc4)C(=O)N23)cc1 (stereo not drawn)	1%	-12%	-17%	.	.
COc1cc(/C=N/Nc2ccc(Cl)nn2)cc(OC)c1O	.	.	.	2	50µM*
Cc1noc(-c2ccc(NCc3ccccc3)c([N+](=O)[O-])c2)n1	-3%	5%	4%	.	.
CCC1CN(C(=O)N2CCC(C(=O)NCCc3ccc(Cl)cc3)CC2)c2ccccc2O1 (stereo not drawn)	12%	5µM*[quencher]	-4%	.	.
COc1ccccc1NC(=O)Nc1ccc(Cl)c(S(=O)(=O)Nc2ccccc2OC)c1	28µM*	3.2µM*[quencher]	-6%	-2	10%
COc1ccc(-c2cn(-c3ccc(C)cc3)c(S(=O)(=O)CC(=O)Nc3ccccc3)n2)cc1	-16%	-29%	-9%	.	.
Clc1ccc(Nc2ncnc3c2cnn3-c2ccccc2)cc1	?	?	?	-9	?
O=C(Nc1ccc(Nc2ccccc2)cc1)Nc1ccccc1Cl	?	4µM*[quencher]	4µM*	0	11%
Cc1nnc2n(C3CCCCC3)c(=O)c3c4c(sc3n12)CCC4	6%	14µM*[quencher]	13µM*	-1	13%
O=c1c2sc3ccccc3c2n(Cc2ccc(F)cc2)c(=O)n1Cc1ccco1	-3%	-7%	1%	.	.
Cc1noc(C)c1C(=O)N1CCC2(CCCN(c3ccncc3)C2)CC1	.	.	.	1	7%
CCCn1c(O)c(CN2CCCCC2)c(C)c(C#N)c1=O	?	-19%	?	-40*	-3%
Cn1c(=O)[nH]c(=O)c2c1nc(N/N=C/C(Br)=C/c1ccccc1)n2CCO	-12%	?	.	1	56µM*
CNC(=O)N(O)C1N(/N=C/c2cc(Br)ccc2O)C(=S)SC1(C)C (stereo not drawn)	.	.	.	0	79µM*
Cc1nc(N)sc1-c1csc(Nc2ccccc2)n1	?	25µM*[quencher]	11µM*	-13	-10%
CCOC(=O)c1ccc(Oc2cn[nH]c2-c2ccc(OCC(=O)NN)cc2O)cc1	.	.	.	3	4%
O=C(Nc1ccc(S(=O)(=O)N(Cc2ccccc2)c2ccccc2)cc1)c1ccc([N+](=O)[O-])cc1	-6%	?	7%	.	.
COc1ccc(CC(=O)Nc2ccc3nc(Nc4ccc(OC)cc4)cc(C)c3c2)cc1	2%	3.5µM*[quencher]	?	.	.
Cc1ccc2nc(-c3ccc(C)s3)c(Nc3ccc4c(c3)OCCO4)n2c1	4%	?	2%	.	.
SMILES	Tau FP inhib	Tau fluor cs	Tau ThT inhib	Coupling enz	Sfp inh
Cn1c(CNc2ccc(O)cc2)nc2ccccc21	.	.	.	0	79µM*
COc1ccc(N2CC(NC(=O)C(=O)c3c[nH]c4ccccc34)CC2=O)cc1 (stereo not drawn)	-18%	-13%	-9%	.	.
Cc1cccc(N/N=C(\C=N\N)C(=O)c2ccc(Br)cc2)c1	?	11µM*[quencher]	14µM*	0	21%
CC(=O)Oc1ccc(C(=O)[C@H]2[C@H]3C(=O)N(c4ccc(C)cc4C)C(=O)[C@H]3[C@@H]3C=CC=NN32)cc1	?	?	?	-13	50µM*
COc1ccc(CCNC(=O)CSc2cn(CCNC(=O)c3c(F)cccc3F)c3ccccc23)cc1OC	7%	-20%	?	.	.
CN1CCc2c(sc3c2C(=O)NC(c2cccc(OC(=O)c4cccs4)c2)N3)C1 (stereo not drawn)	-2%	-15%	?	-9	-30%
Cc1ccc(OC(=O)c2cccc(C(=O)Oc3ccc(C)cn3)n2)nc1	4%	-1%	-13%	4	50µM*
COC(=O)/C=C1\SC(=Nc2ccc(OC)cc2)NC1=O	2%	1%	?	5	12%
COc1ccc(N(CC(=O)NCc2ccccc2Cl)S(=O)(=O)c2c(C)[nH]c(=O)[nH]c2=O)cc1	-5%	-3%	4%	.	.
COc1nc(N/N=C/c2ccc(-c3ccccc3[N+](=O)[O-])o2)nc(N2CCOCC2)n1	4%	10%	10%	5	14µM*
COc1cccc(C2=Nn3c(nnc3-c3ccc(OC)c(OC)c3)SC2)c1	.	.	.	-1	0%
COC(=O)/C=C1\S/C(=N\N=C\CC(=O)OC)NC1=O	-4%	-8%	7.1µM*	-27	?
COc1cc(C(=O)CSc2nnc(-c3ccc(O)cc3)n2CC2CCCO2)ccc1NC(C)=O (stereo not drawn)	-2%	-19%	-17%	1	?
C/C(=N\Nc1nc(C)c(C)s1)c1ccc([N+](=O)[O-])cc1	9%	?	14µM*	-2	?
CN(NC(=O)/C=C/C(=O)O)c1ncc(C(F)(F)F)cc1Cl	-3%	-2%	-7%	7	56µM*
Cc1ccc(NC(=O)c2cnc(SCC(=O)N3CCOCC3)n(C)c2=O)cc1C	-6%	1%	?	.	.
Cc1ccc(-c2nc3cc(C(C)C)ccc3o2)cc1NC(=O)c1cc([N+](=O)[O-])ccc1N1CCOCC1	0%	-27%	-12%	.	.
CC1=C(C(=O)Nc2ccc(C)cc2C)C(c2ccc(Br)cc2)n2ncc(C(=O)Nc3cccc(C)c3)c2N1 (stereo not drawn)	?	-10%	0%	.	.
COc1cccc(C(=O)Nc2cccc(-c3nc4ncccn4c3C)c2)c1	-8%	-1%	-15%	.	.
Cc1cc2nc3c(=O)[nH]c(=O)nc-3n(CC(O)C(O)C(O)CO)c2cc1C (stereo not drawn)	2%	-1%	?	-33*!	15%
Cc1ccc(CN(CC2CCCO2)C(=O)CN2C(=O)C(C(C)C)Oc3ccccc32)o1 (stereo not drawn)	9%	-4%	-15%	4	45µM*
O=C(/C(=C/O)N=Nc1cccc(C(F)(F)F)c1)c1ccccc1	-12%	-23%	?	6	-3%

Source: PubChem (National Center for Advancing Translational Sciences (NCATS))
